The campaign covered roughly 310,000 compounds. About 14,000 (4.5%) showed an effect of 50% or more. Effects have a minus sign here. The sample as a whole holds a higher share of strong results than the screen did.
biological target: human ether-à-go-go-related gene (hERG) potassium channel (human, UniProt Q12809); experiment: primary screen, population patch clamp on CHO cells stably expressing hERG; higher = less effect of the substance
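Also: peak tail current of the secondary pulse compared with the same well before compound.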

human ether-à-go-go-related gene (hERG) potassium channel, sequence (Q12809 whole entry, looked up): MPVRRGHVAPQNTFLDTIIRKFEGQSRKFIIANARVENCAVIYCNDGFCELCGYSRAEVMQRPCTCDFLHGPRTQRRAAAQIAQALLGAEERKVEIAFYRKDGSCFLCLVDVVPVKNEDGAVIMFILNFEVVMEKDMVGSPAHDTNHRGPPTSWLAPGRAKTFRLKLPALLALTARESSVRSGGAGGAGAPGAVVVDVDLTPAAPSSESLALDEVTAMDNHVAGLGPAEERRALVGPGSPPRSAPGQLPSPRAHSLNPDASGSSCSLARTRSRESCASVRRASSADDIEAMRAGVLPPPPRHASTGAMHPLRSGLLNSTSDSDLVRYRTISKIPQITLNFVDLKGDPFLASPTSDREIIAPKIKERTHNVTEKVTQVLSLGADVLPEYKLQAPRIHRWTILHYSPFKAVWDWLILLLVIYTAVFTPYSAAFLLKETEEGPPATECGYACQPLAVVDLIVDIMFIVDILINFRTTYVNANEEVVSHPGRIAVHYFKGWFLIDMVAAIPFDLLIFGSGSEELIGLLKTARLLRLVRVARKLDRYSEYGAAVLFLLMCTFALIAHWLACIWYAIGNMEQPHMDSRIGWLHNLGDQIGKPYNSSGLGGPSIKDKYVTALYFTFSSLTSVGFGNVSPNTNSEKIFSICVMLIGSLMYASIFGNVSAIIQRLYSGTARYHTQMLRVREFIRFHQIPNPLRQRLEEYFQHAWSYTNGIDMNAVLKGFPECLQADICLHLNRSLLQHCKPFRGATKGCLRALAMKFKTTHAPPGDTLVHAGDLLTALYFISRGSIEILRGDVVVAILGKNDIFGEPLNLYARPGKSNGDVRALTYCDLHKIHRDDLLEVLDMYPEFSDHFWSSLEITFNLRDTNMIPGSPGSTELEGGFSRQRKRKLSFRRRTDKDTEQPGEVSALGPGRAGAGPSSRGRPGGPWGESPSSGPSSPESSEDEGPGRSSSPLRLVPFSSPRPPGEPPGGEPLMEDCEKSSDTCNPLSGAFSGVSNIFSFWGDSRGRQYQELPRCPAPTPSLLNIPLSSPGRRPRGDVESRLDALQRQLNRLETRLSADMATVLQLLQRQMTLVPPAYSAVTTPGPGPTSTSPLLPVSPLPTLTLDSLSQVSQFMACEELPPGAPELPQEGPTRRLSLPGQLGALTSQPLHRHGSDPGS

Question: How did the “hERG current change (%, negative = inhibition) at 10uM” value turn out when `COc1ccc(Nc2nnc(-c3ccc(C)cc3)c3ccccc23)cc1C(=O)N1CCCCC1` was run?
Answer: -33.7%

Question: Which “hERG current change (%, negative = inhibition) at 10uM” value does the source give for `CCN1CCN(c2ncnc3c2c(-c2ccccc2)cn3-c2ccc(F)cc2)CC1` here?
Answer: -74.5%

Question: For `Cc1c(N=Cc2cccnc2)c(=O)n(-c2ccccc2)n1C`, which “hERG current change (%, negative = inhibition) at 10uM” value is on record?
Answer: 2.93%

Question: For `O=C(N/N=C/c1cccnc1)c1ccccc1OCc1ccc(Br)cc1`, which “hERG current change (%, negative = inhibition) at 10uM” value is on record?
Answer: -52.6%

Question: For `NS(=O)(=O)c1ccc(CCNC(=O)CNS(=O)(=O)c2cccc(Br)c2)cc1`, which “hERG current change (%, negative = inhibition) at 10uM” value is on record?
Answer: 13.2%

Question: `Cc1ccc2c(c1)cc(CN(Cc1cccnc1)C(=O)NCc1ccccc1)c1nnnn12` was tested. Which “hERG current change (%, negative = inhibition) at 10uM” value did it give?
Answer: -75.2%

Question: With `COc1cccc(NC(=O)COC(=O)c2ccccc2F)c1` as the molecule, how does the “hERG current change (%, negative = inhibition) at 10uM” value read?
Answer: 13.8%

Question: For `CCn1c(=O)c(C(=O)Nc2ccccc2F)c(O)c2ccccc21`, which “hERG current change (%, negative = inhibition) at 10uM” value is on record?
Answer: 17.2%

Question: With `CCCCCOC(=O)C1=C(C)NC(=O)NC1c1ccc2c(c1)OCO2` (centres unmarked) as the molecule, how does the “hERG current change (%, negative = inhibition) at 10uM” value read?
Answer: 6.41%

Question: With `COc1ccc(-c2cnc(N)n2CC2CCCO2)cc1` (centres unmarked) as the molecule, how does the “hERG current change (%, negative = inhibition) at 10uM” value read?
Answer: -5.53%

Question: For `N=c1c(S(=O)(=O)c2ccc(Cl)cc2)cc2c(=O)n3ccccc3nc2n1Cc1cccnc1`, which “hERG current change (%, negative = inhibition) at 10uM” value is on record?
Answer: -35.5%

Question: For `COc1cccc(C(=O)Nc2nc3ccccc3s2)c1`, which “hERG current change (%, negative = inhibition) at 10uM” value is on record?
Answer: 4.88%

Question: `CN(C)c1nc(-c2cccnc2)nc(-c2ccccc2)c1C#N` was tested. Which “hERG current change (%, negative = inhibition) at 10uM” value did it give?
Answer: 10.3%

Question: Which “hERG current change (%, negative = inhibition) at 10uM” value does the source give for `Cc1ccc(C(=O)N2CCN(C)CC2)cc1S(=O)(=O)N1CCCCCC1` here?
Answer: -25.9%

Question: With `CCCC(c1nnnn1Cc1cccs1)N1CCN(C2CCCC2)CC1.Cl` (centres unmarked) as the molecule, how does the “hERG current change (%, negative = inhibition) at 10uM” value read?
Answer: -29%

Question: For `O=C(NCCc1c[nH]c2ccccc12)c1ccc(Cl)cc1`, which “hERG current change (%, negative = inhibition) at 10uM” value is on record?
Answer: -12.7%

Question: For `Cc1ccc(NC(=O)COC(=O)C2CCN(c3ccc(C(F)(F)F)cn3)CC2)cc1`, which “hERG current change (%, negative = inhibition) at 10uM” value is on record?
Answer: -1.26%

Question: With `COc1cc(/C=C2\C(=N)N3N=C(C)SC3=NC2=O)cc(OC)c1OCCOc1ccccc1C` as the molecule, how does the “hERG current change (%, negative = inhibition) at 10uM” value read?
Answer: 30.7%

Question: With `COc1ccc(OC)c(-n2cc3c(=O)n(C)c(=O)n(C)c3c2)c1` as the molecule, how does the “hERG current change (%, negative = inhibition) at 10uM” value read?
Answer: -8.58%

Question: `Cc1nc(NCc2ccco2)c2oc3ccccc3c2n1` was tested. Which “hERG current change (%, negative = inhibition) at 10uM” value did it give?
Answer: -29.8%

Question: For `Cc1ccc2nc(Nc3ccccc3O)nc(-c3ccccc3)c2c1`, which “hERG current change (%, negative = inhibition) at 10uM” value is on record?
Answer: 14.3%

Question: Which “hERG current change (%, negative = inhibition) at 10uM” value does the source give for `CC1(C)CC(CC(=O)O)(c2ccc(F)cc2)CCO1` (centres unmarked) here?
Answer: 3.33%

Question: How did the “hERG current change (%, negative = inhibition) at 10uM” value turn out when `O=S(=O)(c1ccccc1)c1nc(-c2ccccc2)oc1NCc1cccnc1` was run?
Answer: 8.28%

Question: With `CCN1CCN(C(c2ccc(OC)cc2)C(O)C(=O)c2c[nH]c3ccccc23)CC1` (centres unmarked) as the molecule, how does the “hERG current change (%, negative = inhibition) at 10uM” value read?
Answer: -69%

Question: Which “hERG current change (%, negative = inhibition) at 10uM” value does the source give for `COc1ccc2oc(C(=O)OCC(=O)NCC3CCCO3)c(C)c2c1` (centres unmarked) here?
Answer: 2.35%

Question: For `COC(=O)c1ccnc(/C=N/O)c1`, which “hERG current change (%, negative = inhibition) at 10uM” value is on record?
Answer: 10.7%

Question: With `COc1ccc2oc(C(=O)NCc3ccco3)c(C)c2c1` as the molecule, how does the “hERG current change (%, negative = inhibition) at 10uM” value read?
Answer: 8.36%

Question: `COc1cc(/C=N/Nc2ccc([N+](=O)[O-])cc2S(=O)(=O)N2CCOCC2)cc(OC)c1OC` was tested. Which “hERG current change (%, negative = inhibition) at 10uM” value did it give?
Answer: -3.33%

Question: Which “hERG current change (%, negative = inhibition) at 10uM” value does the source give for `COc1ccc(-c2nn(CCC#N)cc2C(=O)Nc2cccc(C(=O)O)c2)cc1OC` here?
Answer: 20.9%

Question: How did the “hERG current change (%, negative = inhibition) at 10uM” value turn out when `O=C(Cn1c(=O)c(=O)n(Cc2ccccc2)c2ccc(Cl)cc21)Nc1ccc(F)cc1F` was run?
Answer: 21.3%

Question: For `O=C(C1CCCC1)N1CCN(S(=O)(=O)c2ccc(F)cc2)CC1`, which “hERG current change (%, negative = inhibition) at 10uM” value is on record?
Answer: 15.9%

Question: How did the “hERG current change (%, negative = inhibition) at 10uM” value turn out when `Cc1cccc(-c2nc(CN3CCCC(C(=O)NC4CCC(C)CC4)C3)c(C)o2)c1` (centres unmarked) was run?
Answer: -68.4%

Question: For `COc1ccc(CC(=O)Nc2c(C(=O)N3CCN(c4ncccn4)CC3)oc3ccccc23)cc1`, which “hERG current change (%, negative = inhibition) at 10uM” value is on record?
Answer: -63.7%

Question: For `COc1ccc(N2CC(C(=O)N[C@@H](C)C(=O)NC3CCCC3)CC2=O)cc1` (some centres unmarked), which “hERG current change (%, negative = inhibition) at 10uM” value is on record?
Answer: 15.7%

Question: For `Cc1cc(C)cc(C(=O)N(CCc2ccccc2)C2=CC3CCC(C2)N3C)c1.Cl` (centres unmarked), which “hERG current change (%, negative = inhibition) at 10uM” value is on record?
Answer: -60.7%

Question: `COc1ccc(-c2nn(C)c(=O)c3ccccc23)cc1CNC(=O)NC1CCCCC1` was tested. Which “hERG current change (%, negative = inhibition) at 10uM” value did it give?
Answer: -26.5%

Question: With `Cc1ccc(S(=O)(=O)NCCC(c2ccc(F)cc2)c2ccco2)cc1` (centres unmarked) as the molecule, how does the “hERG current change (%, negative = inhibition) at 10uM” value read?
Answer: 10.8%

Question: For `COc1cc(C(=O)N(CCc2ccccc2)C2=CC3CCC(C2)N3C)cc(OC)c1OC.Cl.O` (centres unmarked), which “hERG current change (%, negative = inhibition) at 10uM” value is on record?
Answer: -29.2%

Question: Which “hERG current change (%, negative = inhibition) at 10uM” value does the source give for `COC(=O)c1ccccc1NC(=O)C1CCCN(c2nnc(-n3cccc3)s2)C1` (centres unmarked) here?
Answer: -53%

Question: Which “hERG current change (%, negative = inhibition) at 10uM” value does the source give for `CCC(C)(CC(=O)N(C)CCC#N)c1ccccc1` (centres unmarked) here?
Answer: -0.111%

Question: How did the “hERG current change (%, negative = inhibition) at 10uM” value turn out when `CC1CCCN(CCC(=O)Nc2ccccc2)C1.Cl` (centres unmarked) was run?
Answer: 12.2%

Question: `Cc1cccc(C(=O)NNS(=O)(=O)c2ccc(F)cc2)c1` was tested. Which “hERG current change (%, negative = inhibition) at 10uM” value did it give?
Answer: 8.24%

Question: For `c1ccc2c(C3=NNC(=NC4CC4)SC3)c[nH]c2c1`, which “hERG current change (%, negative = inhibition) at 10uM” value is on record?
Answer: -20.1%

Question: Which “hERG current change (%, negative = inhibition) at 10uM” value does the source give for `Cn1c2ccccc2c2cc(C(=O)NNS(=O)(=O)c3ccc(F)cc3)sc21` here?
Answer: -5.97%

Question: Which “hERG current change (%, negative = inhibition) at 10uM” value does the source give for `CCCCOc1ccc(C(=O)Nc2ccc(N3CCN(C(=O)C(C)C)CC3)cc2)cc1` here?
Answer: 6.91%

Question: Which “hERG current change (%, negative = inhibition) at 10uM” value does the source give for `CC(C)NC(=O)C1CCN(C2CCN(C(=O)c3scc4c3CCCC4)CC2)CC1` here?
Answer: -1.4%

Question: For `CCCCNC(=O)CN1CCN(Cc2ccc3cc(OC)ccc3c2)CC1.O=C(O)C(=O)O`, which “hERG current change (%, negative = inhibition) at 10uM” value is on record?
Answer: -69%

Question: `Cc1ccc(N=C2C(=S)N(c3ccc(C)cc3)C(=N)N2/N=C/c2ccc(Cl)cc2)cc1` was tested. Which “hERG current change (%, negative = inhibition) at 10uM” value did it give?
Answer: -6.29%

Question: Which “hERG current change (%, negative = inhibition) at 10uM” value does the source give for `Cc1cc(C)cc(OCC(=O)NNC(=O)CCN2C(=O)c3ccccc3C2=O)c1` here?
Answer: -14.8%

Question: How did the “hERG current change (%, negative = inhibition) at 10uM” value turn out when `O=c1c2[nH]c3cccc(Cl)c3c2ncn1Cc1ccncc1` was run?
Answer: -13.6%

Question: With `CC(C)CN1C=C2C(=O)C(C)(OC(=O)C3CCCC3)C(=O)C=C2C=C1c1ccsc1` (centres unmarked) as the molecule, how does the “hERG current change (%, negative = inhibition) at 10uM” value read?
Answer: -0.438%

Question: Which “hERG current change (%, negative = inhibition) at 10uM” value does the source give for `C/C(=N\OCc1ccccc1C#N)c1cc2ccccc2o1` here?
Answer: 0.146%

Question: Which “hERG current change (%, negative = inhibition) at 10uM” value does the source give for `CC(=O)c1cccc(NC(=O)c2ccco2)c1` here?
Answer: 7.09%

Reference: PMC4336329 (PLoS ONE, 2015)
